The list is not random: actives were taken first. Their share in the collection is about 2.7%.
Nrf2 inh: Nrf2 qHTS screen for inhibitors. Potency, µM (top dose mostly 46 µM), hits mostly inhibitors. A549 ARE-Fluc reporter, luciferase luminescence, 18-24 h. 2.1% of 360,000 active; further: nearly all actives have a fitted effect of over 60% in size
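Quantitative HTS in A549 cells stably bearing an antioxidant response element-firefly luciferase construct. Inhibition of Nrf2-driven transcription was scored by luminescence after 18-24 h of compound exposure at 37 °C.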
mIDH1 inhibitor: qHTS for Inhibitors of mutant isocitrate dehydrogenase 1 (IDH1): qHTS. Isocitrate dehydrogenase [NADP] cytoplasmic (Homo sapiens), O75874. IDH1-R132H enzyme, NADPH consumption, diaphorase/resazurin fluorescence. Potency, µM (top dose mostly 76.6 µM), hits mostly inhibitors. 0.093% of 390,000 active. AID 602179, 2012; further: nearly all actives have a fitted effect of over 65% in size
Target sequence (O75874 whole entry R132H, stated change not applied): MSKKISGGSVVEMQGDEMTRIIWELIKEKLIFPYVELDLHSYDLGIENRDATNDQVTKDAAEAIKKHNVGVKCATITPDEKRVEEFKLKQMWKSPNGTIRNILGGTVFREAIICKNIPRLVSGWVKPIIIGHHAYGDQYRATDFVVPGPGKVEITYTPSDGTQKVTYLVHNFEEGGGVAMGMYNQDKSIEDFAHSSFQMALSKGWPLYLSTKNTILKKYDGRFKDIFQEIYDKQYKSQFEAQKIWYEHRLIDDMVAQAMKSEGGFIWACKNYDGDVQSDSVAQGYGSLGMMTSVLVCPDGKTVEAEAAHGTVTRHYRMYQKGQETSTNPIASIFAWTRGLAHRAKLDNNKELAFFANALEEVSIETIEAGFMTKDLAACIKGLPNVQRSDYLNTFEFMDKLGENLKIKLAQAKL
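IDH1-R132H (0.5 ug/mL) preincubated 30 min with compound, then NADPH (0.016 mM) and alpha-KG (2 mM) added; 80 min at RT, pH 7.5. Remaining NADPH coupled via diaphorase/resazurin to fluorescence (540/590 nm); concentration-response curves normalized to no-enzyme control.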
Nrf2 activator: qHTS of Nrf2 Activators. AREc32 ARE-luciferase reporter (MCF7-derived line), luminescence, 24 h. Potency, µM (top dose mostly 46.1 µM), hits mostly activators. 0.31% of 410,000 active; further: nearly all actives have a fitted effect of over 65% in size
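Cells of the AREc32 ARE-luciferase line are plated in OPTI-MEM containing 5% FBS and left overnight at 37 deg C. Compounds are pinned in, incubation continues 24 hr, and firefly luciferase signal is then measured.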
A549 tox: Nrf2 qHTS screen for inhibitors: counterscreen for cytotoxicity; A549 ARE-Fluc cells, CellTiter-Fluor viability, 18-24 h; Potency, µM (titrated, usually from 46 µM), hits mostly inhibitors; 0.16% of 390,000 active; AID 504648, 2011
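A549 ARE-Fluc cells in 5% FBS OPTI-MEM, 5000 cells/well, rested 2 h then exposed to compounds in concentration-response for 18-24 h at 37 °C. Viability by CellTiter-Fluor fluorescence (Ex 405/Em 525) after 30 min; luciferase luminescence (BugLite, 15 min, RT) read afterwards.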
LDHA inh: qHTS assay for inhibitors of human lactate dehydrogenase; L-lactate dehydrogenase A chain (Homo sapiens), P00338; purified LDHA, NADH/diaphorase-resazurin fluorescence; hits give low values; activity change, % (values are at about 110 or 230 µM); 0.15% of 480,000 active; AID 1347041, 2019; in the data active means activity change below about -30%; inconclusive means mostly about -25% to -30%
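Remaining NADH was detected by diaphorase (0.133 mg/mL) converting 37 µM resazurin to fluorescent resorufin, read at 0 and 20 minutes. The preceding 5-minute room-temperature reaction used 2 nM LDHA, 0.2 mM sodium pyruvate and 0.06 mM NADH at pH 7.4.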
ALOX12 inh: Primary qHTS assay for inhibitors of human arachidonate 12S-lipoxygenase (ALOX12): Round 2. 1.1% of 580,000 active. purified 12hLO, xylenol orange hydroperoxide absorbance. AID 1671190, 2021. Polyunsaturated fatty acid lipoxygenase ALOX12 (Homo sapiens), P18054. Potency, µM (top dose mostly 108 µM), usual class: inhibitors
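Purified human 12hLO at 150 nM in 25 mM Hepes, 0.01% Triton X-100, pH 7.0, preincubated 15 min at room temperature with compound. Reaction started with 40 uM arachidonic acid, 30 min at room temperature. Hydroperoxide measured by Fe-xylenol orange, 573/405 nm absorbance ratio.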
Each line names hits and unclear results; the compound was inactive in the other large screens. Unless noted, the call rests on the fitted dose curve; in most records, active means well fitted curve in the direction sought with a large enough effect; inconclusive means small, poorly fitted or top-dose-only effect, or another doubt; inactive means no such curve, though single readings can be large; an effect the other way counts as inactive or inconclusive.

CC(C)CC(=O)NC(c1cccs1)c1ccc2cccnc2c1O (centres undefined)	Nrf2 inh 21µM, A549 tox inconclusive (no result: ALOX12 inh)
CCN1CCN(CCOc2cccc(Oc3ccccc3)c2)CC1	LDHA inh -33, ALOX12 inh inconclusive
O=C(C1=C[C@H](C2CCCCC2)C[C@H](OCCCCO)O1)N1CCN(Cc2ccc3c(c2)OCO3)CC1	Nrf2 inh 18.4µM, A549 tox inconclusive (no result: ALOX12 inh)
O=C(O)c1ccccc1CC(CCc1ccccc1)C(=O)O (centres undefined)	ALOX12 inh 28µM
CCN(Cc1nc2ccccc2c(=O)[nH]1)C(=O)c1ccc(C)c(NC(=O)c2ccco2)c1	Nrf2 inh 16µM
C=CCNC(=O)CNC(=O)NCc1ccc(F)cc1	ALOX12 inh inconclusive (no result: Nrf2 inh, mIDH1 inhibitor, Nrf2 activator, A549 tox)
CCN(Cc1ccc2c(c1)OCO2)C(=O)NC(c1ccc2c(c1)OCCCO2)C(C)C (centres undefined)	none (no result: Nrf2 inh, mIDH1 inhibitor, Nrf2 activator, A549 tox)
COc1cc(OC)cc(C(=O)N2CCN(C3CCN(Cc4ccccc4)CC3)CC2)c1	LDHA inh -31.4, ALOX12 inh inconclusive
CC(C)C(=O)NC(c1cccs1)c1cc([N+](=O)[O-])c2cccnc2c1O (centres undefined)	Nrf2 inh 21µM, mIDH1 inhibitor inconclusive, A549 tox inconclusive (no result: ALOX12 inh)
Cc1ccc(Cc2c(-c3ccc(F)cc3)nc3cc(C)ccn23)cc1	ALOX12 inh 20µM (no result: Nrf2 inh, A549 tox)
COc1ccc(C(=O)/C=C/c2ccc(-c3ccc(OC)cc3)o2)cc1	ALOX12 inh 0.316µM (no result: Nrf2 inh, mIDH1 inhibitor, Nrf2 activator, A549 tox)
CCOc1ccc(NC(=O)Cn2c(C)cc3ccccc32)cc1	none (no result: Nrf2 inh, mIDH1 inhibitor, Nrf2 activator, A549 tox)
CCc1ccc(C(=O)N(Cc2ccco2)C2CC2)s1	ALOX12 inh inconclusive (no result: Nrf2 inh, mIDH1 inhibitor, Nrf2 activator, A549 tox)
CCNC(=O)NC(=O)CN1CCN(Cc2ccc(C#N)cc2)CC1	none (no result: Nrf2 inh, mIDH1 inhibitor, Nrf2 activator, A549 tox)
Cc1cccc(-c2cc3nc4c(c(N5CCCC(O)C5)n3n2)CCC4)c1 (centres undefined)	Nrf2 inh inconclusive
CCSc1ccccc1C(=O)Nc1cccc(C)c1C	ALOX12 inh inconclusive (no result: Nrf2 inh, mIDH1 inhibitor, Nrf2 activator, A549 tox)
O=c1cc(CN2CCN(Cc3ccccc3)CC2)c2cc(O)c(-c3ccccc3)cc2o1	ALOX12 inh inconclusive (no result: Nrf2 inh, mIDH1 inhibitor, Nrf2 activator, A549 tox)
CNc1nc(-c2[nH]c(C)c(C(=O)OC)c2C)cs1	ALOX12 inh 20µM (no result: Nrf2 inh, mIDH1 inhibitor, Nrf2 activator, A549 tox)
O=C(Cc1ccc(F)cc1)N1CCCC(c2nn(-c3ccccc3)c(=O)[nH]2)C1 (centres undefined)	none (no result: Nrf2 inh, mIDH1 inhibitor, Nrf2 activator, A549 tox, LDHA inh)
O=C(CSc1nc(-c2ccccc2)c(-c2ccccc2)[nH]1)N1CCN(S(=O)(=O)c2ccccc2)CC1	Nrf2 inh 16µM
CC1=NOC(=O)/C1=C\c1ccc(-c2ccccc2Br)o1	mIDH1 inhibitor inconclusive, ALOX12 inh 5.6µM
Cc1cc2nc3n(c(=O)c2n1CC(=O)Nc1ccc2c(c1)OCCO2)CCCC3	none (no result: Nrf2 inh, mIDH1 inhibitor, Nrf2 activator, A549 tox, LDHA inh)
O=C(NC1CCCCC1)N(Cc1nc2ccccc2c(=O)[nH]1)C1CCCCC1	ALOX12 inh inconclusive
COCCSc1ccccc1C(=O)Nc1ccc(Cl)cn1	none
CCN(CC)C(=O)CSc1nc(-c2cccs2)cc(-c2cccs2)c1C#N	Nrf2 inh 18µM, ALOX12 inh inconclusive
O=C(Nc1nnc(C2=COCCO2)o1)c1ccc(F)cc1	Nrf2 inh inconclusive
CC(c1ccc(Cl)cc1)N(C)C(=O)CCc1ncc(-c2ccc(Cl)cc2)o1 (centres undefined)	ALOX12 inh inconclusive (no result: Nrf2 inh, mIDH1 inhibitor, Nrf2 activator, A549 tox)
CC(=O)c1c(C)oc2c1cc(NS(=O)(=O)c1ccc(Br)cc1)c1ccccc12	none (no result: Nrf2 inh)
Cc1cc(C(=O)N2C[C@@H](Oc3ccccc3)C[C@H]2C(=O)N2CCCC2)nn1C	none (no result: Nrf2 inh, mIDH1 inhibitor, Nrf2 activator, A549 tox, LDHA inh)
Cc1cc(C)c2cc(CN(Cc3nnnn3C3CCCCC3)CC3CCCO3)c(=O)[nH]c2c1 (centres undefined)	ALOX12 inh 11µM
COc1ccc(S(=O)(=O)/N=C2/NC(=O)/C(=C\c3ccco3)S2)cc1	A549 tox inconclusive, ALOX12 inh 40µM

Compound activity from PubChem.
